From PubChem BioAssay (NCI)
About 83,000 compounds went through this panel and 20% of them were active in at least one assay; those are over-represented in the sample as a whole.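 Percent growth is the endpoint: 0 to 100 indicates growth inhibition (40 means 60% inhibition), 0 means no net growth, and negative values indicate cell death.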 Activity calls are given as the source filed them. How the source made its calls: active means growth percent below 10; inactive means the rest.

Legend:
Assay in all cases: NCI-60 one-dose screen, 48 h (100 = growth as untreated, 0 = no growth, -100 = all killed)
Settings in all cases: 10 µM
T-47D breast = system: T-47D breast
BT-549 breast = system: BT-549 breast
MDA-MB-435 melanoma = system: MDA-MB-435 melanoma
SW-620 colon = system: SW-620 colon
MCF7 breast = system: MCF7 breast
HCT-116 colon = system: HCT-116 colon
HCC-2998 colon = system: HCC-2998 colon
KM12 colon = system: KM12 colon
MDA-MB-468 breast = system: MDA-MB-468 breast

Structure (SMILES) | growth (T-47D breast) | growth (BT-549 breast) | growth (MDA-MB-435 melanoma) | growth (SW-620 colon) | growth (MCF7 breast) | growth (HCT-116 colon) | growth (HCC-2998 colon) | growth (KM12 colon) | growth (MDA-MB-468 breast)
COc1ccc2cc([C@H](C)C(=O)NCc3ccccc3)ccc2c1 | 41.5% (inactive) | 42.8% (inactive) | -13.2% (active) | 29.3% (inactive) | 22.5% (inactive) | 37% (inactive) | 50.7% (inactive) | 39.1% (inactive) | –
Cc1cc(C)cc(Oc2cccc(-c3c(C)nnn3C3CCN(CCN(C)C)CC3)n2)c1 | 24.8% (inactive) | 9.68% (active) | 20.7% (inactive) | 45.9% (inactive) | 6.99% (active) | 15.2% (inactive) | 0.234% (active) | 37% (inactive) | –
CCCCSc1nc(Nc2ccc(/C(C)=N/NC(N)=S)cc2)c(C#N)c(-c2ccccc2)n1 | 45.9% (inactive) | 31.1% (inactive) | 65.4% (inactive) | 56.8% (inactive) | 30.7% (inactive) | 24.6% (inactive) | 53.1% (inactive) | 72.4% (inactive) | -28.4% (active)
CC(=O)Nc1ccc(-c2cn(-c3cccc(C(=O)Nc4ccc(Cl)c(C(F)(F)F)c4)c3)nn2)cn1 | 16.3% (inactive) | -52.7% (active) | -70.6% (active) | -75.5% (active) | -48.3% (active) | -53.9% (active) | -36.1% (active) | -3.58% (active) | –
COc1ccc(C=CC(=O)c2ccc(-n3c(C)nc4c(cnn4-c4ccccc4)c3=O)cc2)cc1 | 34.7% (inactive) | 45% (inactive) | 11.2% (inactive) | 75.1% (inactive) | 8.3% (active) | 9.71% (active) | 86.8% (inactive) | 31.6% (inactive) | 11.3% (inactive)
Cc1ccc(-c2nc3ccc(C(=O)N=Nc4c(O)[nH]c5ccc(Br)cc45)cc3[nH]2)cc1 | 84.7% (inactive) | 138% (inactive) | 57.9% (inactive) | 7.03% (active) | 21.7% (inactive) | 26.3% (inactive) | 20.5% (inactive) | 32.6% (inactive) | –
CN(C)c1cccc2c(S(=O)(=O)Nc3cccc(-c4csc(NC(=O)CCCCCN5CCN(c6cc7c(cc6F)C(=O)N(C6CCC(=O)NC6=O)C7=O)CC5)n4)c3)cccc12 (stereo unspecified) | 74.7% (inactive) | 85.6% (inactive) | 95.2% (inactive) | 98.6% (inactive) | 73.5% (inactive) | 68.3% (inactive) | 111% (inactive) | 104% (inactive) | –
COc1ccc(CN2[C@H](C(=O)NCc3ccc(C(=O)NO)cc3)Cc3c([nH]c4ccccc34)[C@H]2C2CC2)cc1 | 40.4% (inactive) | 58.6% (inactive) | 18.1% (inactive) | 30.9% (inactive) | 36.8% (inactive) | 23% (inactive) | 33% (inactive) | 44.7% (inactive) | –
Nc1nc(Nc2ccc(Cl)cc2)nn1Cc1cccc(Br)c1 | 19.3% (inactive) | 34.2% (inactive) | 36.7% (inactive) | 61.9% (inactive) | 18.2% (inactive) | 35.2% (inactive) | 5.71% (active) | 16.7% (inactive) | 28.1% (inactive)
COc1ccc2[nH]cc(/C=N/Nc3cccc(Cl)n3)c2c1 | 31.5% (inactive) | 12.1% (inactive) | 44.7% (inactive) | 79.7% (inactive) | 31.9% (inactive) | 37.3% (inactive) | 39.7% (inactive) | 21.3% (inactive) | –
CN1CCCN(Cc2ccc(C(=O)Nc3cccc(Nc4ccc5c(O)cccc5n4)c3)cc2C(F)(F)F)CC1 | -27.7% (active) | -75.2% (active) | -96.5% (active) | -92.7% (active) | -96.5% (active) | -67.4% (active) | -85.3% (active) | -11% (active) | -94.5% (active)
CC(=O)C1=C(C)NC(SCC(=O)Nc2ccc(S(=O)(=O)Nc3cc(C)on3)cc2)=NC1c1ccccc1 (stereo unspecified) | 99.3% (inactive) | 114% (inactive) | 99.6% (inactive) | 106% (inactive) | 87.5% (inactive) | 105% (inactive) | 112% (inactive) | 99.8% (inactive) | –
COc1ccc(N2N=C(c3ccc4c(c3)OCCO4)CC2c2cccc(NC(=O)CCCNS(=O)(=O)c3ccc(F)cc3)c2)cc1 (stereo unspecified) | 63.3% (inactive) | 78.3% (inactive) | 69.7% (inactive) | 95.2% (inactive) | 60.7% (inactive) | 73.3% (inactive) | 77.1% (inactive) | -92.8% (active) | 60.8% (inactive)
O=c1[nH]c2ccc(Cl)cc2cc1CSc1ccc(Nc2nccc(-c3ccc4ccccc4c3)n2)cc1 | 100% (inactive) | 83.4% (inactive) | 84.7% (inactive) | 17.6% (inactive) | 29.2% (inactive) | 55% (inactive) | 79.6% (inactive) | 53% (inactive) | –
O=C(CSc1nnc(-c2ccc3nc(-c4ccc(Cl)cc4)[nH]c3c2)o1)Nc1ccc(Cl)cc1 | 28% (inactive) | -65.1% (active) | -65.8% (active) | -69.9% (active) | -72.7% (active) | -48.9% (active) | 18.5% (inactive) | -12.8% (active) | –
O=C(CNc1nc(-c2ccccc2)cs1)Nc1ccccc1 | -15.3% (active) | -57.7% (active) | -3.84% (active) | -38.6% (active) | -59.7% (active) | 3.71% (active) | -94.9% (active) | 2.41% (active) | –
COc1ccc(CCN2C(=O)/C(=C/c3csc(C#N)n3)SC2=S)cc1OC | -7.6% (active) | 24.5% (inactive) | 23.5% (inactive) | -20.5% (active) | -15.9% (active) | -69.1% (active) | 116% (inactive) | 35% (inactive) | –
COc1ccc2[nH]c(O)c(N=NC(=O)c3cc(-c4ccc(C)cc4)nc4ccccc34)c2c1 | 69% (inactive) | 139% (inactive) | 95.4% (inactive) | 107% (inactive) | 61% (inactive) | 78.1% (inactive) | 115% (inactive) | 95.1% (inactive) | –
COC[C@@H](CC(C)C)N=C1NC(=O)/C(=C/c2ccc3ncoc3c2)N1 | -4.84% (active) | 2.39% (active) | 17.3% (inactive) | 0.318% (active) | 1.91% (active) | 22.8% (inactive) | 36.7% (inactive) | 16.4% (inactive) | –
Cc1ccc(-c2ccc(SCC(=O)Nc3ccc(S(N)(=O)=O)cc3Br)nn2)cc1 | 35.2% (inactive) | 14.2% (inactive) | 61.9% (inactive) | 60% (inactive) | 32.4% (inactive) | -7.84% (active) | 39.4% (inactive) | 38.3% (inactive) | –
NS(=O)(=O)c1ccc(N=Nc2c(O)n(CC(=O)Nc3ccccc3Br)c3ccccc23)cc1 | 38.1% (inactive) | 0.165% (active) | 50.6% (inactive) | 44.4% (inactive) | 10.7% (inactive) | 21.4% (inactive) | 39.5% (inactive) | 36.7% (inactive) | –
CC1=C(c2cc(-c3ccc(Cl)cc3)c(C#N)c(N)n2)C(c2ccccc2)NC(=S)N1 (stereo unspecified) | 54.5% (inactive) | 42.1% (inactive) | 25.3% (inactive) | 45.7% (inactive) | 31.6% (inactive) | -18.8% (active) | 83.3% (inactive) | 49.5% (inactive) | –
Cn1cc(-c2cc(N)n3nc(-c4c[nH]c5ccc(Br)cc45)cc3n2)c2cc(Br)cnc21 | -74.7% (active) | -75.4% (active) | -46.3% (active) | -71.2% (active) | -79.5% (active) | -69.6% (active) | -98.1% (active) | -73.1% (active) | –
O=C(Nc1nc2ccc([N+](=O)[O-])cc2s1)Nc1cc(Cl)ccc1I | -25.9% (active) | -87.2% (active) | -52.1% (active) | -50.3% (active) | -28.9% (active) | -78.8% (active) | -41.6% (active) | -48.7% (active) | –
Nc1nc(Nc2ccc(Cl)cc2)n(Cc2cccc(Br)c2)n1 | 15.1% (inactive) | -51.4% (active) | -64.9% (active) | -16.5% (active) | -31.6% (active) | -57.7% (active) | -71.6% (active) | -0.172% (active) | –
Cc1nc2c(cnn2-c2ccccc2)c(=O)n1-c1ccc(NC(=O)c2ccc(F)cc2)cc1 | 18% (inactive) | 46% (inactive) | 53.8% (inactive) | 76.5% (inactive) | 35.8% (inactive) | 48.3% (inactive) | 79.9% (inactive) | 64.1% (inactive) | –
Cc1ccc(C(=O)Nc2ccc(-n3c(C)nc4c(cnn4-c4ccccc4)c3=O)cc2)cc1 | 34.6% (inactive) | 59.2% (inactive) | 70.5% (inactive) | 86.2% (inactive) | 47.8% (inactive) | 51.5% (inactive) | 88.4% (inactive) | 77.5% (inactive) | –
CCCn1c(=O)c2[nH]c(-c3ccc(OCc4nc5ccc(C)cc5[nH]4)cc3)nc2n(CCC)c1=O | -13.2% (active) | 36.3% (inactive) | 49.1% (inactive) | 27.5% (inactive) | 17.6% (inactive) | 14.6% (inactive) | 61.6% (inactive) | 69.7% (inactive) | 16.7% (inactive)
CCCCCCCCCCCCCCCCCCCC(=O)NCCc1c[nH]c2ccc(OC(=O)NOCCOCCOCCOCCOCCOCCOCCOCCOCCOCCOCCOCCOCCOCCOCCOCCOCCOCCOCCOCCOCCOCCOC)cc12 | -8.69% (active) | -12.7% (active) | 17.2% (inactive) | 26.6% (inactive) | -12.3% (active) | -21.7% (active) | -2.45% (active) | 14.9% (inactive) | –
C[C@H]1[C@H](C)CC[C@]2(COC(=O)CCC(=O)NCC#CCN3CCNCC3)CC[C@]3(C)C(=CC[C@@H]4[C@@]5(C)CCCNC(C)(C)[C@@H]5CC[C@]43C)[C@H]12 | 40% (inactive) | 55.4% (inactive) | 32.4% (inactive) | -2.55% (active) | 1.4% (active) | 10.5% (inactive) | -41.7% (active) | 32.4% (inactive) | –
